Sfp inh = qHTS Assay for Inhibitors of Bacillus subtilis Sfp phosphopantetheinyl transferase (PPTase); 4'-phosphopantetheinyl transferase ffp (Bacillus subtilis), Q9F4F7; Biochemical Sfp PPTase activity, qHTS; Potency, µM, for the others: largest response in the series, negative = inhibition, usual class: inhibitors; 310,000 compounds, 3.5% hits; AID 1490, 2009;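 also: the enzyme is Sfp with the accession as filed and its product quenches rhodamine fluorescence; 0% = enzyme reaction without inhibitor and -100% = no enzyme wells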
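With Hepes-Na pH 7.6 buffer containing 10 mM MgCl2, Sfp (15 nM) modified BHQ-2-YbbR (12.5 uM) using rhodamine-CoA (5 uM). Two reads 30 minutes apart at 525/598 nm yielded each well's rate.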
rTrxR1 inhibitor = qHTS Assay for Inhibitors of Mammalian Selenoprotein Thioredoxin Reductase 1 (TrxR1): qHTS; 390,000 compounds, 1% hits; recombinant rTrxR1, NADPH fluorescence consumption, selenite substrate; Thioredoxin reductase 1, cytoplasmic (Rattus norvegicus), O89049; Potency, µM (highest dose often 114 µM), for inactives: at the highest dose activity change, negative = inhibition, hits mostly inhibitors; also: nearly all actives have a fitted effect of over 65% in size
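Rat TrxR1 (90 nM in the dispensed reagent) was pre-reduced with 400 uM NADPH for 5 min at room temperature, then incubated with compound for 15 min. After 400 uM selenite was added, NADPH fluorescence (Ex 340/Em 450 nm) was followed for 8 min.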
mIDH1 inhibitor = qHTS for Inhibitors of mutant isocitrate dehydrogenase 1 (IDH1): qHTS; IDH1-R132H enzyme, NADPH consumption, diaphorase/resazurin fluorescence; Potency, µM (series often up to 76.6 µM), inactives show at the top dose activity change, negative = inhibition, usual class: inhibitors; 390,000 compounds, 0.093% hits; also: nearly all actives have a fitted effect of over 65% in size
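IDH1-R132H (0.5 ug/mL) preincubated 30 min with compound, then NADPH (0.016 mM) and alpha-KG (2 mM) added; 80 min at RT, pH 7.5. Remaining NADPH coupled via diaphorase/resazurin to fluorescence (540/590 nm); concentration-response curves normalized to no-enzyme control.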
TrxR1 substrate = qHTS Assay for Substrates of Mammalian Selenoprotein Thioredoxin Reductase 1 (TrxR1): qHTS; purified TrxR1 substrate turnover, NADPH consumption readout; Potency, µM (titrated, usually from 114 µM), for the others: at the highest dose activity change, negative = substrate turnover; 390,000 compounds, 0.01% hits; Thioredoxin reductase 1, cytoplasmic (Rattus norvegicus), O89049; also: nearly all actives have a fitted effect of over 50% in size
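Rat TrxR1, dispensed at 90 nM, was prereduced with 400 uM NADPH (final) for 5 min at ~22 deg C, then incubated with compound 15 min before 400 uM selenite. A first-read NADPH fluorescence drop versus no-compound background flagged substrates.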
PLK1 PBD block = qHTS for Inhibitors of PLK1-PDB (polo-like kinase 1 - polo-box domain): Primary Screen; Serine/threonine-protein kinase PLK1 (Homo sapiens), P53350; Potency, µM, for the others: max response, negative = inhibition, usual class: inhibitors; 360,000 compounds, 2.8% hits; Plk1 PBD binding of FITC phosphopeptide, fluorescence polarization; also: series mostly up to about 57 µM; nearly all actives have a fitted effect of over 65% in size
VDR inhibitor = Inhibitors of the vitamin D receptor (VDR): qHTS; VDR-SRC2-3 peptide fluorescence polarization, 2 h; 400,000 compounds, 0.93% hits; Vitamin D3 receptor (Homo sapiens), P11473; Potency, µM, for the others: max response, negative = inhibition, usual class: inhibitors
Target sequence (P11473 whole entry, looked up): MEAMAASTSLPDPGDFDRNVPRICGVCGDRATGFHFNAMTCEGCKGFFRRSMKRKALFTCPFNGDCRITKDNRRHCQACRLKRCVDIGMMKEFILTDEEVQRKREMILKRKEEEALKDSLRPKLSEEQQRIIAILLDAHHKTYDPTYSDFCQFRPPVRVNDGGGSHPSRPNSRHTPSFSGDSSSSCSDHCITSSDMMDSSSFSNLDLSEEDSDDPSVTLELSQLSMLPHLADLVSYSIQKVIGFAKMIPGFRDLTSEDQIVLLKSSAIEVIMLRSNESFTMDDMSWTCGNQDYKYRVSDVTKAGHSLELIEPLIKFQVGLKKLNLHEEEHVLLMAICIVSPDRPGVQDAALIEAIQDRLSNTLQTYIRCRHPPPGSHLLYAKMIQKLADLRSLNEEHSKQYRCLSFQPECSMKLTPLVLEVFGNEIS
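Signal is fluorescence polarization, reporting how far test compounds block the interaction of VDR with the SRC2-3 coregulator peptide after a 2 h room-temperature incubation.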
* hit, by the source's call; ? = inconclusive; nt = no result given; [ ] = another dose, or the depositor's remark. Only some compounds are listed: those with a hit (about 5.2% of all), similar ones and a draw of the others. Calls follow the shape of the dose curve; as a rule, active = well fitted curve in the direction sought with a large enough effect; inconclusive = small, poorly fitted or top-dose-only effect, or another doubt; inactive = no such curve, though single readings can be large; an effect the other way counts as inactive or inconclusive. Unless noted, % is scaled to controls: 0 for no effect and ±100 for the full control effect; potency is read from the fitted curve at half-maximal effect.

SMILES | Sfp inh | rTrxR1 inhibitor | mIDH1 inhibitor | TrxR1 substrate | PLK1 PBD block | VDR inhibitor
Cc1ccc(C2C(C#N)=C(N)Oc3n[nH]c(-c4cccnc4)c32)o1 (stereo not drawn) | 4.1% | ? | 0.0% | -13.6% | ? | -2.6%
CCOC(=O)c1c(NC(=O)CSc2nnc(-c3ccco3)o2)sc(C(C)=O)c1C | -3.3% | 7.8%[57.1 µM] | 1.1% | -8.4% | 14.3% | 17.0%
O=[N+]([O-])c1cccc(S(=O)(=O)N2CCN(c3nc(-c4ccccc4)nc4ccccc34)CC2)c1 | nt | 5.9% | nt | -1.0% | nt | 1.5%
O=S(=O)(NN1CCOCC1)c1cc(Cl)cc(Cl)c1O | -14.4% | -5.9% | 11.4% | -10.5% | 15µM* | ?
COc1ccc(-n2cccc2/C=C/[N+](=O)[O-])cc1 | ? | 10µM* | 9.5% | 2.7% | 26.7µM* | ?
O=C(O)Cn1cc(/C=C/[N+](=O)[O-])c2ccccc21 | -13.1% | -39.9% | -6.9% | -4.3%[57.1 µM] | -28.6% | ?
CCN(C(=O)CN1C(=O)S/C(=C\c2ccc(F)cc2)C1=O)C1CCS(=O)(=O)C1 (stereo not drawn) | 11.2% | 2.8%[57.1 µM] | 11.1% | -17.1%[57.1 µM] | 29.9µM* | -6.5%
Cc1ccc(NC(=O)c2c(C)oc3ccc(O)c(CN(C)Cc4ccccc4)c23)c(C)c1 | nt | 11.4% | nt | 2.3% | nt | 10.0%
S=C(Nc1ccc2cn[nH]c2c1)Nc1ccc(Cl)cc1Cl | 15.8µM* | -12.9%[57.1 µM] | 0.8% | 1.6% | 15µM* | ?
O=C1CCCN1CCCNS(=O)(=O)c1ccc(F)c(F)c1 | 8.6% | 25.2% | 5.5% | 1.2% | -14.8% | -3.8%
CCCCOc1ccc(N(CC(=O)NCc2ccccc2)C(=O)c2csnn2)cc1 | -0.9% | 11.2%[57.1 µM] | 1.0% | -19.9%[57.1 µM] | -0.7% | -4.5%
Cc1cccc(N=C2NN=C(c3c(C)[nH]c4ccccc34)CS2)c1 | 39.8µM* | -21.4% | -11.3% | -12.4% | -18.6% | -10.2%
O=C(Nc1nc2c(F)cc(F)cc2s1)c1ccco1 | 9.7% | 7.7%[57.1 µM] | -0.9% | -0.7%[57.1 µM] | -16.5% | -14.0%
O=C(O)CCc1ccc(-c2ccccc2)o1 | -80.1% | ? | -0.8% | 3.4%[57.1 µM] | ? | 20µM*
CCOC(=O)c1c(NC(=S)NCC2CCCO2)sc(C)c1C (stereo not drawn) | 22.4µM* | -14.4%[57.1 µM] | 13.3% | -3.6%[57.1 µM] | 11.9µM* | 89.1µM*
c1ccc(-c2cc(-c3ccncc3)nc3ccc4ccccc4c23)cc1 | 56.2µM* | 22.5% | ? | 72.2% | -0.9% | -9.8%
CN(C)CCNC(=O)c1cccc(-c2cc(NC=O)c3ncc(-c4cccc(C(F)(F)F)c4)n3c2)c1 | nt | nt | nt | nt | -10.6% | nt
CCOC(=O)C1C(=O)NC(SC)=C(C#N)C1c1ccccc1F (stereo not drawn) | 18.1% | 17.9% | 5.9% | 1.6% | -16.4% | -13.8%
CCC(=O)Oc1oc(-c2ccccc2)nc1C=Nc1ccc(C)cc1 | 5.4% | 7.3%[11.4 µM] | -2.6% | 5.4%[11.4 µM] | -6.7% | -10.3%
C=CCNc1ncnc2c1cnn2-c1ccc(Cl)cc1 | 12.4% | 12.3% | -0.7% | 4.3% | 21.2µM* | ?
Cc1ccc(CCC(=O)Nc2ccc(Cl)cc2)o1 | 6.9% | 6.5% | 5.9% | 2.1% | 2.1% | -3.0%
Cc1ccc(CN2CCN(C3CCNCC3)C(=O)C2=O)cc1 | nt | 4.0%[57.1 µM] | 11.4% | -1.9%[57.1 µM] | nt | 16.4%
Cc1cc(SCC(=O)N(CC(C)C)c2c(N)n(CC(C)C)c(=O)[nH]c2=O)nc2ccccc12 | nt | 18.3% | -4.1% | 14.9% | 13.4µM* | ?
CC1CCc2c(sc(NS(=O)(=O)c3ccccc3)c2C(=O)OC(C)C)C1 (stereo not drawn) | ? | 3.8% | 1.3% | -0.4% | 16.8µM* | ?
O=C(O)c1ccc([N+](=O)[O-])c(CS(=O)(=O)c2ccc(Cl)cc2)c1 | -6.6% | 29.0% | 6.3% | 12.2% | -9.9% | -4.1%
